This note sets out measurements from PubChem BioAssay (EPA / NIEHS).

One may read the AC50 as the midpoint of the concentration-response curve, whichever way the signal moves.

Read-out in assay [1]: Collagen IV, COL4A1 (gene 1282)
The assay can be described thus: BSK_MyoF_CollagenIV: BioMAP Diversity Plus: MyoF Assay for Collagen IV Biomarker Activity (AID 2284247). The note with it: primary human lung fibroblasts. Summed up: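 ELISA read-out of Collagen IV in lung fibroblast cultures, 24 h post-dosing; gain of signal relative to DMSO vehicle baseline defines activity.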

Read-out in assay [2]: Monokine induced gamma interferon (MIG), CXCL9 (gene 4283)
Put plainly: BSK_KF3CT_MIG: BioMAP Diversity Plus: KF3CT Assay for Monokine induced gamma interferon (MIG) Biomarker Activity (AID 2284248). The note with it: primary human keratinocytes with fibroblasts. Summed up: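 The assay uses a co-culture of human keratinocytes and foreskin fibroblasts. Measurement occurs 24 hours after dosing, with MIG detected by ELISA and the DMSO control as baseline.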

Read-out in assay [3]: Vascular cell adhesion molecule 1 (VCAM1), VCAM1 (gene 7412)
The assay can be described thus: BSK_BF4T_VCAM1: BioMAP Diversity Plus: BF4T Assay for Vascular cell adhesion molecule 1 (VCAM1) Biomarker Activity (AID 2284249). The note with it: primary human bronchial epithelial cells with fibroblasts. Summed up: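 Cell-surface VCAM-1 quantified by ELISA after 24 h chemical exposure of human bronchial epithelial/dermal fibroblast co-cultures, with SRB staining in parallel wells for cytotoxicity; DMSO baseline, positive-direction fitting.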

Read-out in assay [4]: Collagen I, COL1A1 (gene 1277)
Put plainly: BSK_hDFCGF_CollagenI: BioMAP Diversity Plus: hDFCGF Assay for Collagen I Biomarker Activity (AID 2284250). The settings on record: primary human foreskin fibroblasts. Summed up: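 ELISA read-out of Collagen I in human dermal foreskin fibroblast cultures, 24 h after dosing. Gain of signal versus DMSO vehicle defines activity.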

Read-out in assay [5]: Plasminogen activator inhibitor-1 (PAI1), SERPINE1 (gene 5054)
Put plainly: BSK_KF3CT_PAI1: BioMAP Diversity Plus: KF3CT Assay for Plasminogen activator inhibitor-1 (PAI1) Biomarker Activity (AID 2284252). The settings on record: primary human keratinocytes with fibroblasts. Summed up: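 Keratinocyte + dermal fibroblast co-culture (human primary); 24 h post-dose; PAI-1 by ELISA; gain-of-signal fit vs DMSO control.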

Read-out in assay [6]: Monocyte Chemoattractant Protein-1 (MCP1), CCL2 (gene 6347)
Put plainly: BSK_IMphg_MCP1: BioMAP Diversity Plus: IMphg Assay for Monocyte Chemoattractant Protein-1 (MCP1) Biomarker Activity (AID 2284253). The note with it: primary human endothelial cells with macrophages. The procedure, abridged:
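ELISA readout of MCP-1 at 24 hours in IMphg co-cultures of venular endothelial cells and macrophages, normalised to DMSO; parallel cultures stained with sulforhodamine B for overt cytotoxicity.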

Read-out in assay [7]: Interleukin-8 (IL8), CXCL8 (gene 3576)
Put plainly: BSK_KF3CT_IL8: BioMAP Diversity Plus: KF3CT Assay for Interleukin-8 (IL8) Biomarker Activity (AID 2284254). The note with it: primary human keratinocytes with fibroblasts. Summed up: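 ELISA detection of IL-8 from a human skin co-culture, keratinocytes with foreskin fibroblasts, at 24 h following chemical exposure, with gain of signal scored against DMSO controls.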

Read-out in assay [8]: Macrophage Inflammatory Protein-1 Alpha (MIP1a), CCL3 (gene 6348)
Put plainly: BSK_IMphg_MIP1a: BioMAP Diversity Plus: IMphg Assay for Macrophage Inflammatory Protein-1 Alpha (MIP1a) Biomarker Activity (AID 2284255). The settings on record: primary human endothelial cells with macrophages. The procedure, abridged:
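MIP-1a protein levels were quantified by ELISA after 24 h treatment of human endothelial cell–macrophage co-cultures, compared with DMSO. Parallel cultures were fixed with TCA and stained with 0.1% SRB to gauge overt cytotoxicity.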

Read-out in assay [9]: Plasminogen activator inhibitor-1 (PAI1), SERPINE1 (gene 5054)
The assay can be described thus: BSK_MyoF_PAI1: BioMAP Diversity Plus: MyoF Assay for Plasminogen activator inhibitor-1 (PAI1) Biomarker Activity (AID 2284256).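 On outcome: PAI-1 protein level measured by ELISA in fibroblast cultures; PAI-1 read 24 h after compound addition.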 The note with it: primary human lung fibroblasts. Summed up: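 Activity reflects increased PAI-1, determined by ELISA and compared with DMSO, in human lung fibroblasts treated for 24 h.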

Each structure is given as a SMILES string. Several values for one entry are separate records, joined by “and”; a condition that tells them apart may be missing. Equal entries are not always repeated. A structure can be active in one record and inactive in another. Activity calls are given as the source filed them. How the source made its calls: active means hit-call score of the fitted dose curve at least 0.9, where 1 is the maximum; inactive means score below 0.9.

Turning to `FC(F)(F)C(F)(F)C(F)(F)C(F)(F)CCI`, the outcome in [1], in assay [2], in [3], in assay [4], in assay [5] and in [6] was inactive. In addition, the result in [7], in [8] and in assay [9] was inactive.

For `CCN(CC)c1ccc2c(C)cc(=O)oc2c1`, the outcome in assay [1] and in assay [9] was inactive.

For the molecule `OCCCC(F)(F)C(F)(F)C(F)(F)F`, the result in assay [1], in assay [2], in assay [3], in [4], in assay [5] and in [6] was inactive. Moreover, the result in [7], in [8] and in assay [9] was inactive.

As to `O=S(=O)(O)C(F)(F)C(F)(F)C(F)(F)C(F)(F)C(F)(F)C(F)(F)C(F)(F)F`, the outcome in [1], in assay [2], in assay [3], in assay [4], in [5] and in [6] was inactive. Moreover, the outcome in assay [7], in assay [8] and in assay [9] was inactive.

Turning to `CCCCCCOC(=O)c1ccccc1O`, the outcome in assay [2], in assay [5] and in [7] was inactive. Moreover, the AC50 in [4] is 18.7 µM (active) and 10.1 µM (active); in assay [5] it was 17.4 µM (active).

For `FC(F)(F)C(F)(F)C(F)(F)C(F)(F)C(F)(F)C(F)(F)C(F)(F)I`, the AC50 in assay [1] is 4.81 µM (active) and 1.16 µM (active). Also, the result in assay [2], in assay [3], in assay [4], in [5], in [6] and in assay [7] was inactive. Moreover, the outcome in assay [8] and in assay [9] was inactive.

In the case of `CCc1c(Br)c(Br)c(Br)c(Br)c1Br`, the result in assay [1] and in assay [9] was inactive.

`O=C(O)C(F)(OC(F)(F)C(F)(OC(F)(F)C(F)(OC(F)(F)C(F)(F)C(F)(F)F)C(F)(F)F)C(F)(F)F)C(F)(F)F` (centres undefined): the result in assay [1], in assay [2], in assay [3], in [4], in assay [5] and in [6] was inactive. Besides, the result in [7], in assay [8] and in assay [9] was inactive.

On to `O=C(O)C(F)(OC(F)(F)C(F)(OC(F)(F)C(F)(F)C(F)(F)F)C(F)(F)F)C(F)(F)F` (centres undefined), for which the result in assay [1], in assay [2], in assay [3], in assay [4], in assay [5] and in assay [6] was inactive. Further, the result in assay [7], in assay [8] and in [9] was inactive.

`NC(=O)C(F)(F)C(F)(F)C(F)(F)C(F)(F)F`: the result in [1], in [2], in assay [3], in assay [4], in assay [5] and in assay [6] was inactive. Further, the result in [7], in [8] and in assay [9] was inactive.

Turning to `FC(F)(F)C(F)(F)C(F)(F)C(F)(F)C(F)(F)CCI`, the outcome in assay [1], in assay [2], in assay [3], in [4], in [5] and in assay [6] was inactive. For the same molecule, the result in assay [7], in assay [8] and in assay [9] was inactive.

`CS(C)(=O)=O`: the result in assay [1] and in assay [9] was inactive.

With `CCCCCCCCCCCCCCCC[N+](C)(C)Cc1ccccc1`, the results for the AC50 in assay [1] and in assay [9] were 3.21 µM (active) and 2.47 µM (active), respectively.

For `Oc1ccc(Nc2ccccc2)cc1`, in [1], the result was inactive. In addition, in assay [9], the AC50 was 7.66 µM (active).

As to `C#C[C@]1(O)CC[C@H]2[C@@H]3CCc4cc(OC)ccc4[C@H]3CC[C@@]21C`, the result in [1] and in [9] was inactive.

As for `FC(F)(F)C(F)(F)C(F)(F)C(F)(F)C(F)(F)C(F)(F)CCS`, the outcome in assay [1], in [2], in [3], in assay [4], in assay [5] and in [6] was inactive. The outcome in assay [7], in assay [8] and in [9] was inactive. Further, the AC50 in [9] is 0.0795 µM (active).

With `CCCCNc1ccccc1`, the outcome in assay [1] and in assay [9] was inactive.

With `CCCCOCCOCCOC(=O)CCCCC(=O)OCCOCCOCCCC`, the outcome in assay [1] and in [9] was inactive.

Regarding `O[Si](c1ccccc1)(c1ccccc1)c1ccccc1`, the result in assay [1] was inactive. The AC50 in assay [9] is 20 µM (active).

In the case of `CO[Si](OC)(c1ccccc1)c1ccccc1`, the outcome in [1] was inactive. Further, the AC50 in assay [9] is 30.5 µM (active).

For `FC(F)(F)C(F)(F)C(F)(F)CI`, the outcome in assay [1], in [2], in assay [3], in assay [4], in assay [5] and in [6] was inactive. The outcome in assay [7], in assay [8] and in assay [9] was inactive.

In the case of `C=CC/C=C/C/C=C/C/C=C/C`, in assay [1], the result was inactive. The AC50 in [9] is 0.016 µM (active).

Regarding `CCCCCCCOC(=O)c1ccccc1C(=O)OCCCCCCC`, the result in assay [1] and in assay [9] was inactive.

Consider `FC(F)(F)C(F)(F)C(F)(F)C(F)(F)C(F)(F)C(F)(F)C(F)(F)C(F)(F)F`, for which the result in [1], in assay [2], in assay [3], in [4], in assay [5] and in assay [6] was inactive. The outcome in [7], in assay [8] and in [9] was inactive.
